GBA activity: alters purified human glucocerebrosidase activity. P04062. purified enzyme, resorufin glucoside fluorescence (screen aimed at inhibitors), 20 min. Potency, µM. 48,000 compounds, 1.1% hits; in the data active means potency below about 15 µM; inconclusive means mostly about 16 µM to 33 µM;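 further: the screen sought inhibitors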
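Normal human glucocerebrosidase (0.2 nM final) was assayed with resorufin β-D-glucopyranoside (30 uM final) in 50mM citric acid/KH2PO4, 10mM sodium taurocholate, 0.01% tween-20, pH 5.9. Compounds were titrated; fluorescence (Ex 548, Em 600) read after 20 min at RT.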
Casp7 inh: blocks human caspase-7 allosterically or competitively; 75,000 compounds, 0.02% hits; recombinant caspase-7, Ac-DEVD-AFC fluorescence rate; P55210; Potency, µM (doses to about 57.5 µM), most hits filed as inhibitors; active means well fitted inhibition curve with a large enough effect in the main read-out, with a control signal flat, not every such curve was filed as active; inconclusive means small, poorly fitted or top-dose-only effect, or a change in a side signal
Caspase-1 inhib: allosteric or competitive inhibitors of human caspase-1; P29466; Caspase-1 enzyme, Ac-WEHD-AFC fluorogenic rate; Potency, µM (top dose mostly 57.5 µM), usual class: inhibitors; 75,000 compounds, 0.03% hits; AID 900
Bst PK mod: pyruvate kinase (B. stearothermophilus) modulation | purified pyruvate kinase, luminescence ATP production; ribose 5-phosphate activator present at AC10 | 51,000 compounds, 1.2% hits | Potency, µM | AID 361; in the data active means potency below about 11 µM; inconclusive means mostly about 12 µM to 25 µM;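 the screen sought inhibitors and activators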
FLuc inh: inhibitors of firefly luciferase; P08659; purified firefly luciferase, luminescence, 8 min; Potency, µM (series often up to 57.1 µM), hits mostly inhibitors; 72,000 compounds, 2.2% hits; AID 411; further: nearly all actives have a fitted effect of over 40% in size
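Inhibition of light generation by firefly luciferase from ATP and luciferin was profiled with concentration-response curves per sample, ATP held at 10 uM within the enzyme's linear range. Plates were read by luminescence after an 8-minute ambient incubation.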
Numbers stand for hits; . = inactive; ? = inconclusive; / = no result shown; [ ] = dose if it differs, or a comment. Compounds with a hit are over-represented: about 3.1% of the library has one in this group of screens. Unless noted, the call rests on the fitted dose curve; in most records, active means well fitted inhibition curve with a large enough effect; inconclusive means small, poorly fitted or top-dose-only effect; inactive means flat fitted curve, though single readings scatter.

SMILES | GBA activity | Casp7 inh | Caspase-1 inhib | Bst PK mod | FLuc inh
CC(=O)c1c(C)[nH]c(C(=O)Nc2ccc(C)cn2)c1C | / | . | . | 4.4 | 2.5µM
CCCCCCCCCCCCCCC/C=C\[C@H](O)[C@@H](NC(=O)CCCCCCCCCCCCC)OC (tested in a mixture with another compound) | / | . | . | / | .
COc1cccc(-c2cc(=O)c3ccccc3o2)c1N | / | . | . | / | 13µM
Nc1nc(-c2ccc3c(c2)OCCO3)cs1 | ? | . | . | . | 25µM
COc1cc(/C=c2\sc3nc(-c4ccncc4)nn3c2=O)ccc1OC(C)=O | . | . | . | / | 3.2µM
O=c1c2c(nc3c(-c4cccc5ccccc45)c[nH]n13)CCC2 | . | . | . | / | .
Cn1c(=O)c2cn(-c3ccc4c(c3)OCCO4)cc2n(C)c1=O | . | . | . | 5.6 | .
COc1ccc(NC(=O)c2ccco2)cc1NC(=O)c1cccc(OC(C)C)c1 | 9.83 | . | . | . | .
O=C(Nc1nc2c(Cl)cccc2s1)c1ccc(Br)o1 | . | . | . | . | .
O=C(O)c1cccc(C[C@H](Br)C(=O)O)c1 | / | .[11.5 µM] | .[11.5 µM] | / | .[11.4 µM]
N#Cc1nc(-c2ccc(OCc3ccccc3)cc2)oc1NCCCn1ccnc1 | ? | . | . | 4.28 | .
CC(=O)c1c(C)nn(C(=O)c2cccs2)c1C | / | . | . | / | .
On1onc2c3cc(-c4ccccc4)nc3ccc21 | 14.7 | . | . | . | .
COc1ccc(OC)cc1 | / | . | . | / | /
Nc1ccc2c(c1)CCC2=O | . | ? | ? | . | 13µM
COc1cccc(-c2nn(C)c3sc(C(=O)N4CCOCC4)cc23)c1 | / | . | . | / | .
C/C(CCC(=O)OC[C@@H]1O[C@H](C#Cc2ccccc2)C=C[C@@H]1Oc1ccc(C)cc1)=N/O[C@@H](C)c1cn([C@H]2COC[C@H]2O)nn1 | / | .[11.5 µM] | .[11.5 µM] | / | .[11.4 µM]
COc1cccc(C(=O)Nc2ccc(NC(=O)C(C)C)nc2)c1 | . | . | . | . | .
COc1ccc(-c2cc(C(=O)N/N=C/c3ccc(OC)c(OC)c3)[nH]n2)cc1 | / | . | . | / | /
CCC(=O)Nc1ccc(NC(=O)c2cccc(OC)c2)nc1 | . | . | . | / | 12.6µM
c1ccc(-c2ccc(-c3nc(-c4ccncc4)no3)cc2)cc1 | / | . | . | / | 3.2µM
Oc1ccc(Cl)cc1C=Nc1cnc2ccccc2c1 | / | .[11.5 µM] | .[11.5 µM] | / | .[11.4 µM]
O=[N+]([O-])c1ccc(CSCc2ccc(Cl)cc2)cc1 | / | .[11.5 µM] | .[11.5 µM] | / | .[11.4 µM]
CC(C)CNc1oc(-c2ccc(F)cc2)nc1C#N | / | . | . | / | .
Cc1[nH]c2ccc(F)cc2c(=O)c1SC(F)(F)C(F)F | 9.5 | . | . | . | .
SMILES | GBA activity | Casp7 inh | Caspase-1 inhib | Bst PK mod | FLuc inh
c1cncc(-c2nc(-c3ccco3)cs2)c1 | . | . | . | . | .
C[C@@]12CCC(=O)C=C1CC[C@H]1[C@@H]2[C@@H](O)C[C@]2(C)[C@@H]1CC[C@@]2(O)C(=O)CO | / | .[11.5 µM] | .[11.5 µM] | / | .[11.4 µM]
N=c1nc(N)nc2n1NC(c1ccc(F)cc1)=CS2 | . | . | . | 3.61 | .
C=C1CC[C@@H](O)C/C1=C/C=C1\CCC[C@]2(C)[C@@H]1CC[C@H]2[C@@H](C)/C=C\[C@@H](C)C(C)C | / | / | / | / | .[11.4 µM]
Nc1nc(-c2ccc3c(c2)CCCC3)cs1 | . | . | . | ? | 13µM
OC[C@@H]1O[C@@H](n2cnc3c(SCc4ccccc4)ncnc32)[C@@H](O)[C@H]1O | / | .[11.5 µM] | .[11.5 µM] | / | .[11.4 µM]
CN(C)c1ccc(N/C=C/C(=O)c2ccccc2)cc1 | . | . | . | 0.422 | 0.316µM
Oc1ccccc1-c1nnc(COc2ccc(Cl)cc2Cl)o1 | / | . | . | / | 13µM
Nn1c(-c2cccs2)nc2sc3c(c2c1=O)CCCC3 | . | ? | / | ? | 15.8µM
Cc1[nH]n2c(=O)c3c(nc2c1-c1ccccc1)CCCC3 | 4.2 | . | . | . | .
O=C1c2ccccc2C(=O)N1Cc1ccco1 | . | . | . | . | .
O=C1C(C=NCCCN2CCOCC2)=C(O)c2ccccc21 | / | . | . | / | .
CN1CCN([C@@H]2Cc3ccccc3Sc3ccc(Cl)cc32)CC1 | / | . | . | / | .
CCOCCOCC | / | . | . | / | /
CC(=O)Oc1cccc(/C=c2\sc3nc(-c4ccco4)nn3c2=O)c1 | / | . | . | . | .
CCCCCCCCCCCCCCCCOC[C@@H](COCC(F)(F)F)OP(=O)(O)OCO | / | / | / | / | .
CCCC[C@]1(C2CCCC2)Cc2cc(OCC(=O)O)c(Cl)c(Cl)c2C1=O | / | . | . | / | .
Cc1ccc2[nH]c(C(=O)O)c(-c3ccccc3)c2c1 | . | . | . | . | .
Cc1ccc(O)c(C(=O)CC(=O)c2cccc(F)c2)c1 | / | . | . | / | .
Cc1ccccc1C(=O)Nc1ccccc1 | / | . | . | / | .
C=C(CC(=O)O)C(=O)O (tested in a mixture with another compound) | / | .[11.5 µM] | .[11.5 µM] | / | .[11.4 µM]
N#CCCSC(=S)[C@H]1CCCC1=N | / | .[11.5 µM] | .[11.5 µM] | / | .[11.4 µM]
O=C(Nc1nc2ccc(Cl)cc2s1)c1ccc(Br)o1 | / | . | . | / | 13µM
CC1=C(C(=O)OCCOC(C)C)C(c2cc3c(cc2Br)OCO3)C2=C(CCCC2=O)N1 (centres undefined) | 11 | . | ? | . | .
CC1=CC(=C2C(=O)c3ccccc3C2=O)C=C(C)N1Cc1ccco1 | . | . | . | ? | 13µM
SMILES | GBA activity | Casp7 inh | Caspase-1 inhib | Bst PK mod | FLuc inh
O=S(=O)(O)CCCc1cccc2ccccc12 | / | .[11.5 µM] | .[11.5 µM] | / | .[11.4 µM]
CCN(CC)CCNC(=O)c1ccc(Cc2nc3ccccc3[nH]2)cc1 | / | . | . | / | /
COCCn1c(C)cc(C(=O)CSc2nc3ccccc3o2)c1C | . | . | . | / | 7.94µM
CC(C)[C@@H]1OC(=O)C=CC=CC=CC=CC=CC[C@@H](O)[C@H](C)[C@@H](O)C[C@H](O)C[C@H](O)C[C@H](O)C[C@H](O)C[C@H](O)C[C@H](O)C=C[C@@H]1C | / | / | / | / | .[11.4 µM]
O=c1oc(-c2cccs2)nc2sc3c(c12)CCCCC3 | / | . | . | / | ?
CN1C=CC(=C2C(=O)c3ccccc3C2=O)C=C1 | / | . | . | / | 7.9µM
COc1ccc2nc3c(cc2c1)c(NC(=O)c1cccs1)nn3CC(C)C | ? | ? | / | . | 13µM
COc1ccc(-c2nc(C#N)c(NCCc3ccccc3)o2)cc1OC | . | . | . | . | 12.6µM
COc1ccccc1/C=c1\sc2nc(-c3cccs3)nn2c1=O | . | . | . | . | .
O=C(Nc1nc(-c2ccccc2)cs1)c1cccs1 | / | . | . | / | 12.6µM
COc1ccccc1-c1cc(=O)c2cccc(OC)c2o1 | / | . | . | / | /
c1ccc(-c2noc(-c3cccnc3)n2)cc1 | / | . | . | / | 13µM
CCc1ccc(-c2nc(-c3ccncc3)no2)cc1 | / | . | . | / | 5µM
CN1CCc2nc(N)nc(-c3nc(N)nc4c3CN(C)CC4)c2C1 | / | .[11.5 µM] | .[11.5 µM] | / | .[11.4 µM]
COc1ccc(-c2cc(O)cc(O)c2)cc1 | . | . | . | ? | 15.8µM
c1ccc(OCCSc2nnc3sc4ccccc4n23)cc1 | . | . | . | ? | 25µM
O=C1C=CC(=O)C2=C1C1c3ccccc3C2c2ccccc21 | / | . | . | / | /

Assay outcomes (PubChem)
